This is part of a sample that, as a whole, favours compounds with a hit. Of some 83,000 tested, about 20% had one in any assay.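 96-well plates, one dose, 48 hours. Percent growth reported; active if below 10.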 Unmarked numbers belong to inactive results. The source made the active and inactive calls.

Test in all cases: NCI-60 one-dose screen, 48 h (100 = growth as untreated, 0 = no growth, -100 = all killed)
Test [1] has as its system HCT-15 colon. To be noted: 10 µM.
Test [2] concerns HT29 colon. To be noted: 10 µM.
The test system of test [3] is SNB-19 CNS. To be noted: 10 µM.
Test [4] deals with U251 CNS. As to conditions: 10 µM.
The subject of test [5] is PC-3 prostate. To be noted: 10 µM.
Test [6] has as its system SK-MEL-5 melanoma. To be noted: 10 µM.
Test [7] deals with UACC-62 melanoma.
Test [8] concerns LOX IMVI melanoma. To be noted: 10 µM.
Test [9] deals with SK-MEL-28 melanoma. As to conditions: 10 µM.

As to `CC1(c2ccccc2)NC(=O)NC1=O` (configuration not stated), the growth in test [1] was 110%; in test [2] it was 110%; in test [3], 103%; in [4] it was 113%; in [5] it was 98.6%; in test [6] it was 108%. Also, the values for the growth in [7] (10 µM unless noted), in test [8] and in [9] were 100%, 109% and 113%, respectively.

Take `COc1cc2cc(OC(C)=O)c3cc4c(cc3c2c(OC)c1OC)OCO4`: the growth in test [1] was 99.7%; in [2], 101%; in test [3], 105%; in test [4] it was 103%; in test [5] it was 94.7%; in test [6] it was 99.5%. The growth in test [7] (10 µM unless noted) is 103%; in [8], 94.9%; in test [9] it was 105%.

Consider `CC(C)=NNc1ccc([N+](=O)[O-])cc1[N+](=O)[O-]`, for which the growth is 62.3% in [1]; 91.8% in test [2]; 98.3% in [3]; 92.9% in [4]; 87.3% in test [5]; 102% in test [6]. The growth is 65.1% in test [7] (10 µM unless noted), 77.6% in [8] and 111% in test [9].

`CCOc1ccc(/C=C/C(=O)c2ccccc2)cc1`: the growth was 92.4% in test [1]; 96.1% in test [2]; 92.2% in [3]; 86.7% in test [4]; 73.7% in test [5]; 99.6% in test [6]. Also, the figures for the growth in test [7] (10 µM unless noted), in [8] and in [9] were 88.9%, 93.5% and 100%, respectively.

As for `NC(=S)CN1CCOCC1`, the growth in test [1] was 107%; in test [2], 100%; in test [3] it was 104%; in test [4], 102%; in test [5] it was 91.9%; in test [6] it was 106%. In addition, the values for the growth in test [7] (10 µM unless noted), in test [8] and in test [9] were 99%, 104% and 106%, respectively.

As for `CCOC(=O)/C(=C/c1ccc(OC)cc1)N(CC)CC`, the growth is 112% in test [1]; 109% in [2]; 103% in test [3]; 99.1% in [4]; 95.4% in test [5]; 99.7% in test [6]. Also, the values for the growth in test [7] (10 µM unless noted), in test [8] and in [9] were 102%, 97.7% and 112%, respectively.

For the compound `CCNCCCCNCCCCNCCCCNCCCCNCC`, the growth in test [1] is 99.1%; in test [2], 72.1%; in test [3], 81.1%; in [4], 95.5%; in test [5] it was 84.6%; in test [6] it was 73.8%. Further, the growth in test [7] (10 µM unless noted) is 72.8%; in [8], 75.3%.

For `CCN1C(=O)/C(=C/C=C/N(C)c2ccccc2)SC1=S`, the growth is 81.5% in [1]; 90.4% in test [2]; 94.1% in test [3]; 85.5% in test [4]; 85.1% in test [5]; 87.5% in test [6]. The growth was 91.3% in test [7] (10 µM unless noted), 91.5% in [8] and 94.6% in [9].

With `N#CCc1ccc([N+](=O)[O-])cc1`, the growth in [1] is 105%; in test [2], 104%; in test [3], 96.6%; in [4], 98.5%; in test [5], 95.8%; in [6], 101%. Also, the growth in test [7] (10 µM unless noted) is 92.8%; in test [8] it was 100%; in test [9] it was 106%.

Consider `CC(=O)N(C)c1ccc([N+](=O)[O-])cc1`, for which the growth is 102% in test [1]; 102% in test [2]; 97.5% in test [3]; 101% in [4]; 93.5% in test [5]; 103% in [6]. Further, the growth in test [7] (10 µM unless noted) was 104%; in test [8], 98.4%; in [9], 114%.

With `Cc1ccc(N)cc1[N+](=O)[O-]`, the growth is 106% in test [1]; 123% in [2]; 113% in test [3]; 98.8% in [4]; 95.8% in test [5]; 111% in test [6]. The growth in test [7] (10 µM unless noted) is 105%; in [8] it was 101%.

In the case of `COC(=O)/C=C\C(=O)OC`, the growth in test [1] was 107%; in test [2] it was 103%; in [3], 109%; in [4], 105%; in test [5] it was 93.1%; in test [6], 106%. Further, the growth is 101% in test [7] (10 µM unless noted), 102% in [8] and 112% in test [9].

Consider `Nc1nc(N)c2cc(S(=O)(=O)c3cccc(C(F)(F)F)c3)ccc2n1`, for which the growth was 33.2% in test [1]; 22.9% in test [2]; 43.6% in test [3]; 32.2% in test [4]; 39.6% in [5]; 28.3% in test [6]. For the same compound, the results for the growth in test [7] (10 µM unless noted), in test [8] and in [9] were 32.5%, 28.6% and 69.9%, respectively.

On to `CC(=O)NC(N)=S`, for which the growth in test [1] was 109%; in [2], 97.7%; in test [3], 101%; in test [4], 105%; in [5], 92.6%; in [6], 107%. In addition, the values for the growth in test [7] (10 µM unless noted) and in test [8] were 109% and 102%, respectively.

For the compound `O=C(O)c1ccccc1NCc1ccco1`, the growth is 108% in [1]; 98.7% in test [2]; 108% in [3]; 103% in test [4]; 111% in test [5]; 100% in test [6]. For the same compound, the growth is 101% in test [7] (10 µM unless noted), 93.5% in [8] and 111% in test [9].

Consider `C=C1CC/C=C(\C)C(=O)C[C@@H]2[C@@H]1CC2(C)C`, for which the growth was 99% in test [1]; 112% in test [2]; 95.7% in test [3]; 100% in test [4]; 92.6% in test [5]; 106% in test [6]. The growth in test [7] (10 µM) is 101%; in test [7] (100 µM), -99.1% (active); in test [8], 89.7%; in [9], 104%.

For the origin of these results see PubChem BioAssay (NCI).
